Assay outcomes deposited in PubChem BioAssay by National Center for Advancing Translational Sciences (NCATS).
In the library only some 2.4% were active in any assay of this set; here they are far more common.
AmpC inh det: Promiscuous and Specific Inhibitors of AmpC Beta-Lactamase (assay with detergent); P00811; purified AmpC, nitrocefin hydrolysis with detergent; Potency, µM (highest dose often 28.7 µM); 71,000 compounds, 0.09% hits; active = well fitted curve in the direction sought with a large enough effect; inconclusive = small, poorly fitted or top-dose-only effect
Target sequence (P00811 whole entry, looked up): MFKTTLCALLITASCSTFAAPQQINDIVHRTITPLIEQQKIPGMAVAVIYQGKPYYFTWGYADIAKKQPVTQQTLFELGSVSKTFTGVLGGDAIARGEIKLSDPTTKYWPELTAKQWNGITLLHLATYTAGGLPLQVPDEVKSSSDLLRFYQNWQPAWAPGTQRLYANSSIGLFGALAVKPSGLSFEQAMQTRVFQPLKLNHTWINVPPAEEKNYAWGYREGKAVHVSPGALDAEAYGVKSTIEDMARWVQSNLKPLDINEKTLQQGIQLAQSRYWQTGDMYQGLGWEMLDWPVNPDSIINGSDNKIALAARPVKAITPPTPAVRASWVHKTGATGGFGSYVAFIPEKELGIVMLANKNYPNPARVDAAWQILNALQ
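E. coli AmpC (5.3 nM) in 20 mM phosphate pH 7.0 with 0.01% Triton X-100, preincubated 15 min RT with compound; nitrocefin (2 uL of 800 uM stock) hydrolysis followed by 480 nm absorbance every 20 s over 4 min.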
Prx2 Sm inh: Schistosoma Mansoni Peroxiredoxins (Prx2); Schistosoma mansoni peroxiredoxin 2 (Prx2); S. mansoni Prx2 activity coupled to TGR/GSH (TGR is thioredoxin glutathione reductase), NADPH fluorescence loss, qHTS; Potency, µM; 65,000 compounds, 0.07% hits; AID 448, 2006
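Coupled assay in which S. mansoni TGR passes NADPH reducing equivalents via glutathione to Prx2, which reduces H2O2. Compounds were preincubated 15 min at room temperature with 25 nM TGR/50 nM Prx2 mix. Kinetic NADPH fluorescence loss (ex 365/em 450 nm) was monitored.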
AmpC inh no det: Promiscuous and Specific Inhibitors of AmpC Beta-Lactamase (assay without detergent). P00811. AmpC nitrocefin hydrolysis, absorbance 480 nm, no detergent. Potency, µM (top dose mostly 28.7 µM). 71,000 compounds, 1.8% hits. AID 585, 2007
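AmpC, 20 mM phosphate pH 7.0; 15 min cpd preinc, RT; start with nitrocefin (800 uM stock); A480 kinetic read, 20 s intervals, 4 min. No-enzyme wells = negative control.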
Anthrax LT inh: qHTS Assay for Anthrax Lethal Toxin Internalization; Cells, anthrax lethal toxin internalization, FRET ratio (460/530); Potency, µM (doses to about 40 µM), most hits filed as inhibitors; 70,000 compounds, 0.67% hits; AID 912, 2007; also: nearly all actives have a fitted effect of over 50% in size
Large screens that a line does not name were inactive; ! = a repeat was not active; [ ] = dose if it differs, or a comment. Unless noted, calls follow the shape of the full dose curve.

COc1ccc(OC)c(NC(=O)c2cc3n(n2)C(C(F)(F)F)CC(c2ccc4c(c2)OCO4)N3)c1 (centres undefined)	none
N#Cc1nc(-c2ccc(F)cc2)oc1NCc1cccc2c1OCO2	Anthrax LT inh inconclusive
COc1cc([C@@H](O)CN)ccc1O	none
Cc1ccnc(SCC(=O)Nc2oc(-c3ccccc3)c(-c3ccccc3)c2C#N)n1	AmpC inh no det inconclusive, Anthrax LT inh inconclusive
O[C@H](CN1CC1)[C@@H](O)CN1CC1	none
C[C@H](N[C@@H](C)CCc1ccccc1)[C@H](O)c1ccc(O)cc1	none
CN(CCc1ccc(Cl)c(Cl)c1)[C@H]1CCCC[C@H]1N1CCCC1	Anthrax LT inh 25.1µM
CCCCC1CN2C(CCC(C)C2c2ccc(Br)cc2)C(=O)O1 (centres undefined)	none (no result: AmpC inh det, Prx2 Sm inh, AmpC inh no det)
c1ccc(-c2cccc(N3CC4(CCNCC4)C3)c2)cc1	none
Cc1noc(C)c1S(=O)(=O)N(CC(=O)N1CCn2c1nc1ccccc12)c1ccc(C(C)C)cc1	AmpC inh no det 3.98µM[single pt active], Anthrax LT inh inconclusive
O=C(Nc1ccc(F)cc1F)c1cc(-c2ccco2)on1	none
Cc1c(NC(=O)c2noc3c2CCc2ccccc2-3)c(=O)n(-c2ccccc2)n1C	AmpC inh no det 4µM[single pt active]
COc1ccc(OC2C(O)COC2/C=C/C#Cc2ccccc2)cc1 (centres undefined)	none (no result: AmpC inh det, Prx2 Sm inh, AmpC inh no det)
Cn1nc(-c2ccc(Cl)cc2)c2cc(C(=O)NCCCN3CCCC3)sc21	AmpC inh no det 4µM[single pt active], Anthrax LT inh 2µM
CCCn1c(C)nc2c(N3CCCN(Cc4ccccc4)CC3)nc(C)nc21	none (no result: Prx2 Sm inh)
COc1ccc(S(=O)(=O)Cc2ccc(C(=O)NCc3cccs3)o2)cc1	AmpC inh no det 4µM[single pt active]
O=C(Nc1ccc(Nc2ccccc2)cc1)c1ccc(Br)o1	Anthrax LT inh 13µM
CCCCCS(=O)(=O)CCCCCCCCCCn1c(-c2ccc(O)cc2)c(C)c2cc(O)ccc21	Anthrax LT inh 5µM (no result: AmpC inh det, Prx2 Sm inh, AmpC inh no det)
Cc1cc(NC(=O)c2noc3c2CCc2ccccc2-3)no1	AmpC inh no det 4µM[single pt active]
CN1CCCC[C@@H]1CCN1c2ccccc2Sc2ccc(S(C)=O)cc21 (some centres undefined)	none
Cc1cc(C)nc(SCC(=O)Nc2ccc(S(=O)(=O)Nc3onc(C)c3C)cc2)n1	none
CCCC[C@@H]1C[C@H]1C(NC(=O)c1ccco1)c1ccc(Cl)cc1 (some centres undefined)	AmpC inh no det 10µM[single pt active], Anthrax LT inh inconclusive
O=C(Nc1cccc(-c2nc3ccccc3[nH]2)c1)c1cccc(NC(=O)c2ccco2)c1	Anthrax LT inh 16µM (no result: Prx2 Sm inh)
COc1ccc(-c2csc(N(CC3CCCO3)C(=O)c3cccs3)n2)cc1 (centres undefined)	none
COc1ccc2c3c1O[C@@H]1C(=O)CC[C@@]4(O)[C@@H](C2)N(CC2CC2)CC[C@]314	none
CC(C)[C@H](NC(=O)OC(C)(C)C)[C@@H](O)CC(=O)C(C)(C)C	none (no result: AmpC inh det, Prx2 Sm inh, AmpC inh no det)
CC1CCCCN1c1nnc(N)s1 (centres undefined)	none
N#CC(=C1CCCC1)c1nc(-c2ccccc2O)cs1	AmpC inh no det 6.3µM
FC(F)(F)c1cc(CO[C@@H]2CCCN[C@H]2c2ccccc2)cc(C(F)(F)F)c1	none
Cc1ccc(OCC(O)CN2CCN(CC(O)COc3ccc(C)cc3)CC2)cc1 (centres undefined)	none
Cc1ccc(OCc2nc(-c3ccccc3)no2)c(C)c1	Anthrax LT inh inconclusive (no result: Prx2 Sm inh)
Cc1ccccc1-c1ccc2ncnc(N(C)C)c2c1	none
CCC(Cl)CC(Cl)C(Cl)C(Cl)C(Cl)C(C)Cl (centres undefined)	Anthrax LT inh 2.51µM (no result: Prx2 Sm inh)
O=c1oc2ccccc2n1CCn1c2ccccc2c2nc3ccccc3nc21	none
C/C(=C\[C@@H](NP(=O)(c1ccccc1)c1ccccc1)c1ccccc1)CO[Si](c1ccccc1)(c1ccccc1)C(C)(C)C	none (no result: Prx2 Sm inh)
Cc1cc(C)cc(N(CC(=O)N2CCN(Cc3ccccc3)CC2)S(=O)(=O)c2c(C)noc2C)c1	AmpC inh no det 3.98µM[single pt active]
O=C(NCCN1CCOCC1)c1cc(-c2ccc(Cl)cc2)on1	Anthrax LT inh inconclusive
CO[C@H]1[C@H](O)[C@H](O[C@@H]2[C@H](Oc3cccc4c(O)c5c(=O)oc6ccc(C)c7c(=O)oc(c34)c5c67)O[C@@H](C)[C@H](O)[C@H]2O)O[C@@H](C)[C@@H]1O	none
CCS(=O)(=O)Nc1ccc2c(c1)N(C(C)=O)c1ccccc1CC2	Anthrax LT inh inconclusive
O=C(Nc1ccc(Cc2ccncc2)cc1)c1ccc(Br)o1	none
CN(CCc1ccc(Cl)c(Cl)c1)CCN1CCCCCC1	Anthrax LT inh inconclusive
COc1cc(Cc2cnc(N)nc2N)cc(OC)c1OC	AmpC inh no det 6.3µM!, Anthrax LT inh inconclusive
O=C1CCc2cc(S(=O)(=O)N3CCCC3C(=O)N3CCN(c4ccccc4F)CC3)ccc2N1 (centres undefined)	none
CCOC(=O)Cc1csc(-n2sc3ccccc3c2=O)n1	Anthrax LT inh 3.16µM
CSc1ccc(C2C(C#N)=C(N)Oc3c2ccc(=O)c2c(C)oc(C)c32)cc1 (centres undefined)	AmpC inh no det 10µM
COCCNC(=O)c1cc2c(-c3ccc(Cl)cc3)nn(C)c2s1	none
CCCCC/C=C\C/C=C\C/C=C\C/C=C\CCCC(=O)Nc1ccc(O)cc1	AmpC inh no det 10µM, Anthrax LT inh inconclusive
O=C(Nc1nc(-c2ccccn2)cs1)c1ccc(Cl)s1	Anthrax LT inh 6.31µM
c1cc2c3c(c1)c1c(n3CCNC2)CCCC1	AmpC inh det 15.8µM, AmpC inh no det inconclusive, Anthrax LT inh inconclusive
CS(=O)(=O)N1CCC(C(=O)N2CCC(Cc3ccccc3)CC2)CC1	AmpC inh det inconclusive, AmpC inh no det 13µM
Cn1c(=O)c2nc(-c3ccc(Cl)cc3Cl)oc2c2ccccc21	AmpC inh no det 2.5µM
O=C(CSc1nc2c(cnn2-c2ccccc2)c(=O)[nH]1)c1ccc(Cl)cc1	AmpC inh no det 7.9µM
CCN1CCN(CCNC(=O)C2CCCN(Cc3nc(-c4cccc(Cl)c4)oc3C)C2)CC1 (centres undefined)	Anthrax LT inh 4µM
CCOc1ccc(N(CC(=O)N2CCCC2)S(=O)(=O)c2c(C)noc2C)cc1	AmpC inh no det 3.98µM[single pt active]
CCCN(c1ccc(C(C)C)cc1)S(=O)(=O)c1c(C)noc1C	none
CC(C)N(Cc1nc(-c2ccccc2)no1)S(=O)(=O)c1ccccc1	AmpC inh no det 3.98µM[single pt active], Anthrax LT inh inconclusive
Cc1cc(C)cc(OCC(=O)Nc2cccc(-c3nnc(-c4ccco4)o3)c2)c1	none
O=C(Nc1ccc(O)cc1)C1CC=CCC1 (centres undefined)	AmpC inh no det 13µM[single pt active]
CCCOC(=O)[C@@H]1[C@@H](C(=O)O)[C@H]2CC[C@@H]1O2	none
COc1cccc(-n2c(Cc3cc(=O)[nH]c(=O)[nH]3)nnc2SCC(=O)N2CCC(C)CC2)c1	none
O=C(COc1ccccc1)Nc1cccc(-c2nnc(-c3ccccc3)o2)c1	Anthrax LT inh 10µM
